Our source for the growth values is PubChem BioAssay (NCI).

What all share (test): NCI-60 one-dose screen, 48 h (100 = growth as untreated, 0 = no growth, -100 = all killed)
What all share (conditions): 10 µM unless noted

Test [1] has as its system SR leukemia.
In test [2] the test system is RPMI-8226 leukemia.
Test [3] deals with OVCAR-8 ovarian.
For test [4], the system named is OVCAR-5 ovarian.
In test [5] the test system is OVCAR-4 ovarian.
In test [6] the test system is SK-OV-3 ovarian.
The subject of test [7] is IGROV1 ovarian.
Test [8] concerns OVCAR-3 ovarian.
Test [9] has as its system HS 578T breast.
For test [10], the system named is NCI/ADR-RES ovarian.

This is part of a sample that, as a whole, favours compounds with a hit. Of some 83,000 tested, about 20% had one in any assay.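 Cell lines were cultured in 96-well plates, exposed to a single compound concentration, and assessed for percent growth 48 hours later.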 Unmarked numbers belong to inactive results. Activity calls are given as the source filed them. The calls were made as follows: active = growth percent below 10; inactive = the rest.

As for `O=C(CN1CCCCC1)Nc1nc(-c2cc3ccccc3oc2=O)cs1`, the growth was 89.5% in [1]; 106% in [2]; 98.3% in [3]; 104% in test [4]; 95.3% in test [5]; 119% in [6]. In addition, the growth in [7] is 92.9%; in [8] it was 111%; in test [9] it was 93.3%; in test [10] it was 101%.
With `N#Cc1nc(-c2ccc(Cl)cc2)oc1S(=O)(=O)N1CCN(c2ccc(F)cc2)CC1`, the growth was 23.9% in test [1]; 88.4% in [2]; 82.3% in test [3]; 108% in [4]; 106% in [5]; 98.3% in test [6]. The growth in [7] was 78.8%; in [8], 108%; in test [9], 103%; in test [10] it was 101%.
With `COc1c(B(O)O)cccc1-c1nc2c(F)cc3[nH]ncc3c2c2c1CCCC2`, the growth in [1] is 1.26% (active); in [2], -11.7% (active); in test [3], 15.1%; in [4] it was 7.97% (active); in test [5], 6.02% (active); in test [6] it was 18.2%. For the same molecule, the growth in test [7] is 7.11% (active); in [8] it was -0.0178% (active); in test [9] it was 5.7% (active); in [10], 17.7%.
Take `Clc1ccc2c(c1)C(c1c[nH]c3ccccc13)(c1c[nH]c3ccccc13)CCO2`: the growth was 63.8% in [1]; 42.3% in test [2]; 58.6% in [3]; 96% in test [4]; 73.3% in test [5]; 39.6% in test [6]. Also, the growth in test [7] was 85.8%; in test [8] it was 81.2%; in test [9], 76.6%; in test [10] it was 92.2%.
As for `COc1ccc(-c2ccc(-c3ccc(C(=N)N)cc3)s2)cc1Cl`, the growth is -7.28% (active) in test [1]; -34.4% (active) in test [2]; -18.2% (active) in [3]; 14.2% in test [4]; -42% (active) in test [5]; 93% in test [6]. The growth in test [7] is -87.5% (active); in test [8], -88% (active); in test [9], 44.9%; in test [10], 78%.
Regarding `CCSc1nc2scc(C)c2c(=O)[nH]1`, the growth was 101% in test [1]; 101% in test [2]; 99.3% in test [3]; 99.8% in test [4]; 96.7% in test [5]; 98.5% in [6]. Further, the growth in test [7] is 102%; in [8], 107%; in test [9], 95.5%; in [10], 102%.
For the molecule `COc1cc2c(cc1OCCCN1CCN(CCCOc3cc4c(cc3OC)C(=O)N3CC(F)(F)C[C@H]3C=N4)CC1)N=C[C@@H]1CC(F)(F)CN1C2=O`, the growth in [1] was 37.5%; in test [2], 5.91% (active); in test [3], 62.2%; in [4], 41.2%; in [5], 83%; in test [6] it was 84.9%. Besides, the growth in test [7] was 60.9%; in test [8], 54.6%; in test [9], -0.618% (active); in [10], 111%.
Take `Nc1c(C(=O)Nc2ccccc2C(F)(F)F)sc2nc3c(cc12)CCC3`: the growth in test [1] is 86.6%; in test [2], 110%; in test [3], 100%; in [4], 103%; in test [5], 101%; in test [6], 87.7%. Moreover, the growth is 105% in [7], 113% in test [8], 95.1% in [9] and 101% in [10].
As for `O=C(c1ccncc1)N1N=C(c2ccc(Cl)cc2)C[C@H]1c1cn(-c2ccccc2)nc1-c1ccccc1`, the growth in test [1] is 91.1%; in test [2], 105%; in test [3], 74.6%; in test [4] it was 105%; in [5] it was 82.6%; in test [6] it was 83.4%. For the same molecule, the growth in test [7] is 99.4%; in test [8] it was 94.7%; in test [9], 87.2%; in test [10] it was 87%.
On to `O=C1/C(=C/c2ccccc2Br)COc2ccc(O)cc21`, for which the growth in test [1] is 10.3%; in test [2], 1.71% (active); in test [3], 55.5%; in [4] it was 91.9%; in [5] it was 77.8%; in test [6], 128%. For the same molecule, the growth is 78.6% in test [7], 54.5% in test [8], 70.5% in [9] and 46.9% in test [10].
Turning to `O=C(Nn1c2c(sc1=NC1CC1)C(=O)c1ccccc1C2=O)c1cc2ccc1CCc1ccc(cc1)CC2`, the growth in test [1] was 29.4%; in test [2], 19.5%; in test [3], 3.79% (active); in test [4], 111%; in test [5], 40.5%; in [6], 59.1%. Moreover, the growth in test [7] was 34.6%; in [8], 1.11% (active); in test [9], 46.2%; in [10] it was 17.8%.
For the molecule `CCOC(=O)c1cc(C)n(-c2ccc(C(=O)O)cc2)c1C`, the growth was 75.5% in test [1]; 104% in test [2]; 87.6% in test [3]; 76.7% in [4]; 94.6% in test [5]; 92.8% in test [6]. Further, the growth in [7] was 107%; in [8], 115%; in test [9], 90.8%; in [10], 89.6%.
On to `CC(C)(Sc1cc(C(C)(C)C)c(O)c(C(C)(C)C)c1)Sc1cc(C(C)(C)C)c(OC(=O)CCCC(=O)O)c(C(C)(C)C)c1`, for which the growth in [1] is 28.1%; in [2] it was 37.2%; in test [3], 56.7%; in test [4], 100%; in test [5], 67.9%; in test [6], 91.6%. Further, the growth in test [7] was 57.4%; in test [8], 44.2%; in test [9], 80.1%; in test [10], 78.7%.
